This is a sample that favours compounds with a hit; in the whole collection about 18% have one here.
DT40 TDP1 CPT – growth inhibition of DT40 Tdp1-/-;hTDP1 cells with camptothecin (screen for TDP1 inhibitors); chicken DT40 Tdp1-/-;hTDP1 cells + 20 nM CPT, ATP luminescence, 48 h; Potency, µM (titrated, usually from 46.2 µM), without a hit: top-dose activity change, negative = growth inhibition, hits mostly inhibitors; actives 12% (n = 420,000); note: potency is the fitted concentration of half-maximal effect; nearly all actives have a fitted effect of over 55% in size
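Chicken DT40 Tdp1-/- cells complemented with human TDP1, 400 cells/well, exposed to compounds plus 20 nM camptothecin for at least 48 h at 37 C; viability read as ATP content by CellTiter-Glo luminescence.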
DT40 TDP1 no CPT – qHTS for Inhibitors of human tyrosyl-DNA phosphodiesterase 1 (TDP1): qHTS in cells in absence of CPT | DT40 Tdp1-/- hTDP1 cells, no CPT, ATP luminescence, 48 h | AID 686978, 2013 | Potency, µM (titrated, usually from 46.2 µM), for the others: at the top dose activity change, negative = growth inhibition, actives largely listed as inhibitors | actives 15% (n = 420,000); note: potency is the fitted concentration of half-maximal effect; nearly all actives have a fitted effect of over 55% in size
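Growth of hTDP1-complemented DT40 Tdp1-knockout cells is measured by ATP luminescence after at least 48 hr compound exposure at 37 °C, with DMSO substituting for the 20 nM CPT used in the parallel screen.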
IL-1B inflam inh – blocks inflammasome-driven IL-1 beta release. actives 4.7% (n = 360,000). THP-1 LPS/ATP IL-1B secretion, AlphaLISA, 16 h; hits give low values. activity change, % at 57.5 µM; in the data active = activity change below about -50%; inconclusive = mostly about -30% to -49%
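THP-1 cells pretreated 1 hr with compounds (up to 57.5 uM final), then stimulated with LPS (250 ng/mL final) plus ATP (1.25 mM final); secreted IL-1B measured by AlphaLISA after 16 hr, decreased signal indicating inhibition.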
RORg inh – inhibitors of mouse ROR gamma transcriptional activity; Potency, µM (top dose mostly 53.6 µM), for inactives: at the top dose activity change, negative = inhibition, most hits filed as inhibitors; Drosophila S2 Gal4-RORgamma UAS-luciferase reporter, 20 h; AID 2551; P51450; actives 5.4% (n = 310,000); note: potency is the fitted concentration of half-maximal effect; nearly all actives have a fitted effect of over 60% in size
Target sequence (P51450 whole entry, looked up, the tested form may be a part): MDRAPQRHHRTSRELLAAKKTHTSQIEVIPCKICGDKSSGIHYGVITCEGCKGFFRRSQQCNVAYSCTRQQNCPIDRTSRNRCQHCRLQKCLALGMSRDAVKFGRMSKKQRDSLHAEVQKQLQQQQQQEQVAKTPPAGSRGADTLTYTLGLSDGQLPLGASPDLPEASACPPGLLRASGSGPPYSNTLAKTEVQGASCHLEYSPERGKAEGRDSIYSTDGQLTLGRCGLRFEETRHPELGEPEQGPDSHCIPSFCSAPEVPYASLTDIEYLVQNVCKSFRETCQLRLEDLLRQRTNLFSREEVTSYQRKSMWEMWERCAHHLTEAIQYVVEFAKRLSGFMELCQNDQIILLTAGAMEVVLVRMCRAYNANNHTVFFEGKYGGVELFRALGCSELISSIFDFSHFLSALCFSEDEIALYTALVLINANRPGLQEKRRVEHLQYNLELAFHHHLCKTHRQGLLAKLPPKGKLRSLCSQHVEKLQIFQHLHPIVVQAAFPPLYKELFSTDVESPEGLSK
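Stable Schneider cell line, Gal4 DNA-binding domain fused to ROR gamma, UAS-luciferase. Cmpd 1 hr RT → CuSO4 700 uM final → 20 hr RT → luciferase reagent 10 min → luminescence.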
Gal4-VP16 FLuc – Gal4-VP16 reporter inhibition counter-screen; Drosophila S2 Gal4-VP16 UAS-luciferase, luminescence, 20 h; actives 3.5% (n = 310,000); AID 2546; Potency, µM (titrated, usually from 53.6 µM), inactives show top-dose activity, negative = inhibition, most hits filed as inhibitors;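 note: Gal4-VP16 expression switched on by copper sulfate through the metallothionein promoter; potency is the fitted concentration of half-maximal effect; nearly all actives have a fitted effect of over 50% in size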
LDHA inh – LDHA (human) enzyme inhibition | P00338 | purified LDHA, NADH/diaphorase-resazurin fluorescence; hits give low values | activity change, % (values are at about 110 or 230 µM) | actives 0.15% (n = 480,000) | AID 1347041; in the data active = activity change below about -30%; inconclusive = mostly about -25% to -30%;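 note: plate controls were DMSO wells for no effect and wells without enzyme for full effect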
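Human LDH5 (2 nM) was incubated with 0.06 mM NADH and 0.2 mM pyruvate for 5 min at room temperature in Tris pH 7.4. Remaining NADH was coupled through diaphorase/resazurin, and resorufin fluorescence was read at 0 and 20 min.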
Numbers without * were called inactive; ? = inconclusive; . = no result shown; ! = not confirmed by another sample; [ ] = remark or other dose. Unless noted, calls come from the whole dose curve; as a rule, active = well fitted curve in the direction sought with a large enough effect; inconclusive = small, poorly fitted or top-dose-only effect, or another doubt; inactive = no such curve, though single readings can be large; an effect the other way counts as inactive or inconclusive. Unless noted, % is set by controls: 0 for no effect and ±100 for the full control effect.

SMILES	DT40 TDP1 CPT	DT40 TDP1 no CPT	IL-1B inflam inh	RORg inh	Gal4-VP16 FLuc	LDHA inh
O=C1OCCN1/N=C/c1ccc([N+](=O)[O-])o1	13µM*	14.6µM*	21.9	?	.	-2.3
COCCN(C(=S)Nc1cc(C)cc(C)c1)C(C)c1ccco1 (stereo unspecified)	?	25.9µM*	-12.2	8.91µM*	4.1%[10 µM]	-3.7
Cc1ccc([N+](=O)[O-])c(OCCN2C(=O)NC(C)(C)C2=O)c1	0.6%	-18.5%	-4.1	33.6%	18.8%	0.0
CCCOc1ccc(CNC(=O)CS(=O)(=O)Cc2nc(-c3ccccc3C)oc2C)cc1	.	.	.	.	.	18.9
CCOC(=O)c1c(C)[nH]c(C2=NNC(=Nc3ccccc3)SC2)c1C	13µM*	9.2µM*	-67.5*	?	11.2µM*	3.1
O=C(NC1CC1)c1ccc(CS(=O)c2ccccc2)o1 (stereo unspecified)	1.3%	-17.2%	-28.1	-20.7%	-4.0%	-10.8
O=C(Cc1ccccc1)NNC(=O)Nc1cccc(Cl)c1	-23.7%	-16.8%	-17.7	0.1%	-1.8%	-6.3
CNc1nc(=S)[nH]c2ccccc12	9.0%	0.8%	3.3	-46.5%	-3.4%	-0.9
Cc1cc(Br)c2nc(-c3ccccc3)c(Cc3cccc(Cl)c3)n2c1	?	?	5.0	.	.	2.2
O=C(CSc1cn(CCNC(=O)c2c(F)cccc2F)c2ccccc12)Nc1ccc(F)cc1	?	16.4µM*	.	.	.	3.4
C=CCOc1nc2c(c(=O)n(C)c(=O)n2C)n1Cc1c(Cl)cccc1Cl	?	20.6µM*	-22.8	43.1%	-13.5%	-14.4
Cc1cc(C(C)(C)C)cc(C)c1CSC1=NCC(C)(C)CN1	.	.	.	.	.	4.8
CCOC(=O)c1c(CCl)nc2ccccc2c1-c1ccccc1	13µM*	23.1µM*	-19.1	-15.6%	-1.4%	4.1
COc1ccc(-n2c(=S)[nH]c3cc(C(=O)NCCCN4CCCC4=O)ccc3c2=O)c(OC)c1	-15.2%	3.9%	7.7	?	-18.4%	-1.4
CN1C(=O)C(O)(CC(=O)c2cccc(-n3cccc3)c2)c2ccccc21 (stereo unspecified)	20.6µM*	?	-10.9	?	-1.4%	0.6
c1ccc(-c2nnnn2-c2ccccc2)cc1	5.8%	21.1%	-2.1	18.4%	-8.3%	-12.7
COc1cccc(NC(=S)N2CCC(Cc3ccccc3)CC2)c1	20.6µM*	?	-22.7	7.08µM*	17.8µM*	-2.1
COc1cc(C(C)=O)ccc1OCC(=O)Nc1ccccc1N1CCCCC1	9.2µM*	8.2µM*	?	.	.	-0.2
CSc1ccccc1C(=O)Nc1c(C)cc(C)cc1C	.	.	.	.	.	-31.8*
N#Cc1nc(-c2ccc([N+](=O)[O-])cc2)oc1NCCN1CCOCC1	.	.	.	.	.	-2.4
N#CCCNc1ccc(Br)cc1	.	.	.	.	.	-18.2
O=S(=O)(c1ccccc1)N1CCN=C1SCc1ccc(Cl)c(Cl)c1	13µM*	18.4µM*	-29.4	?	-28.4%	-2.9
O=C(C1Cc2ccccc2CN1S(=O)(=O)c1ccccc1[N+](=O)[O-])N1CCOCC1 (stereo unspecified)	20.6µM*	?	3.7	.	.	-7.6
O=C(COc1ccc(F)cc1Cl)N1CCC(c2ccccc2)=N1	.	.	.	.	.	5.7
CCCN(CCC)C(=O)Cn1c(=O)c2ccccc2n2c(=S)sc(-c3ccccc3C)c12	10.3µM*	14.6µM*	20.7	-7.3%	-7.0%	-6.6
SMILES	DT40 TDP1 CPT	DT40 TDP1 no CPT	IL-1B inflam inh	RORg inh	Gal4-VP16 FLuc	LDHA inh
CCOc1ccccc1Nc1nc2ccccc2[nH]1	?	?	-17.2	-4.4%	?	-11.6
CC1=C(C(=O)Nc2ccccc2C)C(c2ccncc2)n2nc(SCc3ccccc3)nc2N1 (stereo unspecified)	-11.3%	-8.5%	.	.	.	-7.3
O=C1CC(Sc2ccc(Cl)cc2)C(=O)N1Cc1ccncc1 (stereo unspecified)	23.1µM*	18.4µM*	-3.3	-90.6%	?	-6.3
Cc1ccc(C)c(CN2C(=O)CSc3ccc(C(=O)NCC(C)CN4CCC(C)CC4)cc32)c1 (stereo unspecified)	14.6µM*	?	0.8	-15.2%	0.2%	-1.5
COc1cc(-c2nnc(SCC(=O)N3CCCc4ccccc43)o2)cc(OC)c1OC	?	23.1µM*	.	.	.	-3.9
CC(C)CCCC(C)NC(=O)CCNC(=O)c1ccccc1 (stereo unspecified)	.	.	.	.	.	-5.5
O=C(Nc1cccc2cccnc12)c1cc(-c2ccccc2)nc2ccccc12	.	.	.	.	.	6.4
Cc1cccc(Nc2ncc(NC(=O)c3cccc(F)c3)c(Nc3cccc(C)c3)n2)c1	7.31µM*	5.8µM*	.	.	.	-8.0
Cc1ccccc1-c1nc(Nc2ccncc2)c2ccccc2n1	-5.7%	-17.5%	.	7.08µM*	-19.9%	.
Cc1cccc(NC(=O)c2ccc3c(Cl)c4c(nc3c2)CCCC4)n1	?	20.6µM*	-21.8	-14.6%	5.5%	-9.6
C/C(Cl)=C\Cn1c(NCCc2ccccc2)nc2c1c(=O)n(C)c(=O)n2C	0.651µM*	0.82µM*	-51.9*	7.08µM*	3.55µM*	-3.1
COc1ccc(C2=NS(=O)(=O)N(C)C(C(=O)Nc3ccc4c(c3)OCO4)=C2)cc1	16.4µM*	8.2µM*	-17.0	?	-23.4%	3.4
CCc1ccc(NC(=O)c2cnn(-c3c(C)cccc3C)c2C2CCNCC2)cc1	?	23.1µM*	.	.	.	0.8
Cc1ccc(C(=O)N2c3ccccc3CC2C)o1 (stereo unspecified)	?	-28.7%	-12.7	-8.0%	0.5%	-1.5
COC(=O)c1cn(C(=O)OC)c2ccccc12	-12.4%	-4.5%	15.4	-37.1%	-11.7%	-4.9
Cc1cccc(-c2nc(CS(=O)CC(=O)NCc3ccc(F)cc3)c(C)o2)c1 (stereo unspecified)	.	.	.	.	.	6.6
COC(=O)[C@@]12C[C@@H](CC(=O)NCCc3ccccc3OC)C(=O)N(Cc3ccccc3)C1=CCC(C)(C)C2	20.6µM*	?	?	.	.	5.9
O=C(Nc1ccccc1F)c1cc(CN2CCOCC2)on1	.	.	.	.	.	1.1
Oc1cccc(Nc2nc(O)c(/C=C3\C=Nc4ccccc43)s2)c1	?	?	82.7	?	?	-2.8
CN(C)c1ccc(C=NNc2ccccn2)c(Cl)c1	?	?	9.4	.	.	-3.3
CCOC(=O)c1c(NC(=O)c2ccc(S(=O)(=O)N(CC(C)C)CC(C)C)cc2)sc2c1CCN(CC)C2	8.2µM*	16.4µM*	.	.	.	1.7
CCN(CC)C(=O)c1sc2nc(Cc3ccccc3)[nH]c(=O)c2c1C	?	-25.0%	?	-5.0%	2.9%	-2.4
CN(Cc1ccccc1)c1cc2c(c3c1ccn3C)C1CCC2C1 (stereo unspecified)	?	?	-14.1	.	.	9.8
CC(C)OC(=O)c1c(-c2ccccc2Cl)csc1NC(=O)CCCC(=O)O	.	.	.	.	.	-2.2

Screens (PubChem BioAssay)
